The entries come from a sample that favours hits as a whole.
Pf Dd2 growth = qHTS Primary assay for Inhibitors of Plasmodium falciparum Dd2 growth in vitro; P. falciparum Dd2 growth, SYBR Green, 72 h; AID 1347417, 2020; Potency, µM (top dose mostly 28.9 µM), inactives show top-dose activity, negative = inhibition, usual class: inhibitors; hit rate 4.3% among 120,000; active means well fitted inhibition curve with a large enough effect;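 further: plate controls were DMSO vehicle for no effect and reference drug for full effect; nearly all actives have a fitted effect of over 65% in size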
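Readout: SYBR Green fluorescence, 485 nm excitation, 535 nm emission, after ~16 h lysis at 37C. Before that, Dd2-infected red cells (2.5% hematocrit) grew 72 h with compound, 29 uM top final concentration.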
* = called active by the depositor; i = inactive; [ ] = another dose, or the depositor's remark. Potency means the concentration at half of the fitted maximal effect.

SMILES	Pf Dd2 growth
Cc1cnc(-c2cccnc2)n1C1CCCN(CC2CCCCC2)C1 (stereo not drawn)	11.2µM*
CC(=O)Nc1cccc(-c2cnc3n[nH]c(-c4sccc4C)c3n2)c1	i
O=C1CN(C(=O)CCC(=O)N2CCCC(Cc3nncn3Cc3ccccc3)C2)c2ccccc2N1 (stereo not drawn)	i
COc1ccc(-c2ccnc3nc(-c4ccccc4OC)nn23)c(F)c1	-20.2%
Cc1ccc(OCCN(C)Cc2cc(C#CCO)cs2)c(C)c1	8.2%
Cc1noc(C)c1S(=O)(=O)N1CCCN(Cc2ccncc2)C(c2ccccc2)CC(=O)NCC1 (stereo not drawn)	1.12µM*
Cc1ccc2nc(-c3ccccn3)c(Nc3ccccc3C)n2c1	8.91µM*
COCCNc1ncccc1-c1noc([C@@H]2CCCN2C2CCN(C(C)=O)CC2)n1	i
COc1ccc(CNC(=O)C[C@@H]2CCNC[C@@H]2Cc2cc(-c3ccc(OC)cc3)on2)cc1	-1.7%
COc1ccc(CN2Cc3[nH]cnc3C[C@H]2C(=O)N(C)Cc2ccccc2)c2ccccc12	5.62µM*
Cc1cc(C(=O)NCC2(COc3ccccc3)C[C@@H](O)[C@@H](O)C2)n(C)n1 (stereo partly drawn)	-5.7%[44.1 µM]
COc1ccccc1-c1noc(CCC(=O)NCc2snnc2C)n1	-1.7%
COc1cccc(C(=O)N2CCC(N3CC4CC(C3)[C@H]3CCCC(=O)N3C4)CC2)c1 (stereo partly drawn)	-5.0%
c1ccc(OCCn2c(COc3ccccc3)nc3ccccc32)cc1	i
O=C(c1ccc2c(c1)CCN2S(=O)(=O)c1ccccc1)N1CCN(c2ccccc2F)CC1	45.4%
CCN(CC)Cc1cnc2c(C(=O)NC(C)C(=O)N(C)C)cnn2c1 (stereo not drawn)	-7.2%
O=C(NC[C@@H]1CCCN1)c1ccc(S(=O)(=O)NCc2ncc[nH]2)cc1	2.9%
Cc1cc(C)c(NS(=O)(=O)c2ccc3c(c2)CC(C)N3C(=O)C2CCC2)c(C)c1 (stereo not drawn)	19.3%
Cc1ccc(C(=O)NC2CCN(C(=O)N3CC4CC(C3)[C@H]3CCCC(=O)N3C4)CC2)cc1 (stereo partly drawn)	i
O=C(NCc1cccs1)c1cc(-c2cccc(C(F)(F)F)c2)c2nncn2n1	2µM*
CC(C)N[C@H]1C[C@@H](Cc2cc(COc3ccccc3)on2)C1(C)C	11.2µM*
CCc1cccc(-n2c(=O)c3cccnc3n2CC(=O)NCc2ccccc2Cl)c1	2.24µM*
Cc1c(CCNC(=O)Cc2ccc(F)cc2)sc2nc(-c3ccc(F)cc3)nn12	4.2%
O=C(O)CCC(=O)N1Cc2ccccc2CC2(CCCN2CC2CCCCC2)C1 (stereo not drawn)	-0.4%
C#CCN(C)C(=O)C[C@@H]1CCNC[C@@H]1Cc1cc(COc2ccccc2)on1	10µM*
SMILES	Pf Dd2 growth
CNc1oc(-c2ccc(COc3ccc(C)cc3)o2)nc1C#N	-15.6%
O=C(O)C[C@@H]1CCN(C(=O)Nc2ccccc2)C[C@@H]1CCN1CCCCC1	5.3%[44.1 µM]
O=[S+]1([O-])NC2(CCN(Cc3cccc4ccccc34)CC2)CNc2ccccc21	-11.5%
CCN(Cc1nccn1C)C(=O)c1ccc(NC[C@H]2C[C@H]3C=C[C@H]2C32CC2)nc1	i
Cc1noc(C)c1NC(=O)N[C@@H]1CCC[C@@H](C(=O)N2CCN(C)CC2)CC(=O)N(C)C1	3.0%[44.1 µM]
Cc1noc(C)c1C(=O)N1Cc2ccccc2OC2(CCN([S+](C)(=O)[O-])CC2)C1	9.2%
CCS(=O)(=O)Nc1ccc(C2(C(=O)NC3CCCC3)CCC2)cc1	0.0%
CCNC(=O)N(C1CC1)C1CCOC2(CCN(C(=O)c3ccn(CC)n3)CC2)C1 (stereo not drawn)	31.8%
OCC1(CN2CCCC2)CCN(Cc2ccc(Cl)cc2F)CC1	i
C[C@H]1[C@@H]2[C@@H](O)C([C@H](C)C(=O)NCc3ccccn3)CC[C@@]2(C)CC[C@@H]1NC(=O)c1ccc(C#N)cc1 (stereo partly drawn)	8.91µM*
O=C1c2cnc(-c3ccc(Oc4ccccc4)cc3)nc2OCCN1CC1CC1	2.82µM*
O=C1NC(=NC2CCCC2)C2(CCN(Cc3cccnc3)CC2)N1c1cc(F)cc(F)c1	-68.0%
COCC(=O)N1CCC2(CC1)Nc1ccccc1NC2=O	-4.5%
CC1=C[C@@H](CN)[C@H](C(C)C)C[C@H]1Cc1nc2ccccc2[nH]1	i
COc1ccc(OC)c(CNC(=O)c2cc3c(Cl)nc4ccccc4c3s2)c1	50.0%
CN(Cc1ccc2c(c1)OCO2)Cc1cc2n(n1)CCNC2	-0.3%
Cc1cn2nc(C(=O)Nc3cccc(F)c3C)cc2c(N(C)Cc2ccccc2)n1	-3.2%
COc1ccc(OC)c(S(=O)(=O)N2CCC(OC3CCN(C)CC3)CC2)c1	i
CCN(CC)c1cc(C)c2cc(NC(=O)c3cccc(F)c3)ccc2n1	-6.2%
COc1ccc2[nH]cc(CCNC(=O)CN3CCCc4nc(C5CC5)ncc4C3=O)c2c1	i
CCCNC(=O)c1ccc2c(c1)N(Cc1cccc(C)c1)C(=O)c1ccccc1S2	-5.5%
Fc1ccccc1-c1cc2c(cn1)CN(Cc1ccncc1)CCN2	i

Screening results from PubChem BioAssay.
